Experimental data as given in PMC5540273 (PLoS ONE, 2017).

Experiments:
Conditions in all cases: concentration: 1 μM, replicates: in singlicate; n = 1
FLT1 = tested on: FLT1
FLT3-autoinhibited = tested on: FLT3-autoinhibited
FLT3 = tested on: FLT3
FLT4 = tested on: FLT4
FRK = tested on: FRK
FYN = tested on: FYN
GAK = tested on: GAK
GCN2(Kin.Dom.2,S808G) = tested on: T1, GCN2(Kin.Dom.2,S808G)
T1 construct: gene EIF2AK4

GRK1 = tested on: GRK1
GRK2 = tested on: T2, GRK2
T2 construct: gene ADRBK1
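Further: KINOMEscan kinase panel screen.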

Row | Structure (SMILES) | %Inh (FLT1) [%] | %Inh (FLT3-autoinhibited) [%] | %Inh (FLT3) [%] | %Inh (FLT4) [%] | %Inh (FRK) [%] | %Inh (FYN) [%] | %Inh (GAK) [%] | %Inh (GCN2(Kin.Dom.2,S808G)) [%] | %Inh (GRK1) [%] | %Inh (GRK2) [%]
1 | Nc1ncnc2occ(-c3ccc4c(c3)CCN4C(=O)Cc3cc(F)ccc3F)c12 [GSK2645446] | 6 | 0 | 0 | 1 | 0 | 0 | 0 | 0 | 0 | 0
2 | COc1ccc(Nc2nccc(N3CCC(NC(=O)C(C)c4ccc(Cl)cc4)C3)n2)cc1 (centres unmarked) [GSK1379735] | 21 | 5 | 10 | 5 | 0 | 15 | 11 | 9 | 7 | 0
3 | COc1nccc(-c2c(-c3ccc(F)cc3)ncn2CCCN2CCOCC2)n1 [SB-282852] | 10 | 4 | 0 | 0 | 0 | 0 | 0 | 1 | 29 | 2
4 | COc1cccc(NC(=O)Nc2ccc(C)c(-c3ccc(C(=O)Nc4ccncc4)cc3)c2)c1 [GSK1398474] | 37 | 0 | 25 | 41 | 10 | 25 | 0 | 0 | 28 | 0
5 | Cn1cncc1-c1cc2c(Nc3ccc(OCc4ccccc4)cc3)ncnc2cn1 [GW281179] | 19 | 0 | 0 | 0 | 6 | 28 | 0 | 1 | 0 | 9
6 | Fc1ccc(-c2nn3cccc(F)c3c2-c2ccncc2)cc1 [GW475620] | 27 | 2 | 0 | 25 | 14 | 16 | 65 | 0 | 0 | 6
7 | O=c1cc(N2CCOCC2)nc2n(Cc3cccc(Cl)c3Cl)c3ccccc3n12 [GSK2299009] | 41 | 9 | 28 | 16 | 0 | 17 | 19 | 0 | 0 | 0
8 | CC(C)c1cc(-c2ccc3c(N)n[nH]c3c2)nc(N)n1 [GSK2250882] | 4 | 0 | 0 | 0 | 0 | 22 | 13 | 0 | 0 | 0
9 | COc1ccc(Nc2nccc(N3CCC(NC(=O)c4cc5ccccc5s4)C3)n2)cc1 (centres unmarked) [GSK1379738] | 14 | 0 | 0 | 3 | 0 | 41 | 0 | 0 | 0 | 0
10 | CNc1nc(-c2ccc3c(N)n[nH]c3c2)cc(N2C[C@@H](C(=O)Nc3ccccc3)CC[C@H]2C)n1 [GSK2298859] | 35 | 0 | 0 | 12 | 0 | 2 | 0 | 0 | 100 | 0
11 | Nc1cccc(-c2ccc3c(N)n[nH]c3c2)n1 [GSK2192730] | 0 | 13 | 0 | 0 | 0 | 29 | 17 | 0 | 21 | 0
12 | Fc1ccc(-c2nc3n(c2-c2ccncc2)CCS3)cc1 [GI98581] | 35 | 0 | 0 | 12 | 14 | 22 | 53 | 3 | 0 | 0
13 | Cc1ccc(NC(=O)Nc2ccc(Cl)cc2)cc1-c1ccc(C(=O)Nc2ccncc2)cc1 [GSK1398472] | 27 | 3 | 22 | 0 | 31 | 0 | 0 | 17 | 0 | 0
14 | CNC(=O)c1ccc(C)c(-n2c(C)cc(OCc3ccc(F)cc3F)c(Br)c2=O)c1 | 2 | 0 | 0 | 0 | 0 | 0 | 0 | 0 | 0 | 4
15 | Cc1nccc(-c2c(-c3ccc(F)cc3)ncn2CCCN2CCOCC2)n1.Cl [SB-282975] | 21 | 19 | 6 | 23 | 2 | 9 | 9 | 0 | 78 | 0
16 | COc1ccc(-c2coc3ccc(-c4nnc(C)o4)cc23)cc1 | 0 | 0 | 0 | 0 | 0 | 2 | 0 | 0 | 12 | 0
17 | CCCCc1nn2ncccc2c1-c1ccnc(NC2CC2)n1 [GW684374] | 61 | 0 | 29 | 0 | 0 | 23 | 72 | 0 | 0 | 0
